The panel holds about 83,000 compounds, 20% with a hit somewhere; the sample as a whole holds those more often.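 Cell lines were cultured in 96-well plates, exposed to a single compound concentration, and assessed for percent growth 48 hours later.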 The source made the active and inactive calls. How the source made its calls: active means growth percent below 10; inactive means the rest.
Columns and labels:
Assay in all cases: NCI-60 one-dose screen, 48 h (100 = growth as untreated, 0 = no growth, -100 = all killed)
Details in all cases: 10 µM
HCT-15 colon = test system: HCT-15 colon
HT29 colon = test system: HT29 colon
SNB-75 CNS = test system: SNB-75 CNS
SNB-19 CNS = test system: SNB-19 CNS
U251 CNS = test system: U251 CNS
PC-3 prostate = test system: PC-3 prostate
SK-MEL-5 melanoma = test system: SK-MEL-5 melanoma
UACC-62 melanoma = test system: UACC-62 melanoma
LOX IMVI melanoma = test system: LOX IMVI melanoma
SK-MEL-28 melanoma = test system: SK-MEL-28 melanoma
SK-MEL-2 melanoma = test system: SK-MEL-2 melanoma
EKVX NSCLC = test system: EKVX NSCLC
UO-31 renal = test system: UO-31 renal
TK-10 renal = test system: TK-10 renal
ACHN renal = test system: ACHN renal
A498 renal = test system: A498 renal
CCRF-CEM leukemia = test system: CCRF-CEM leukemia
MOLT-4 leukemia = test system: MOLT-4 leukemia
SN12C renal = test system: SN12C renal
CAKI-1 renal = test system: CAKI-1 renal

Measured: growth

CCCCCCCCCCOC(c1ccccc1)c1ccccc1
inactive: HCT-15 colon 81.1% | HT29 colon 66.7% | SNB-75 CNS 95.1% | SNB-19 CNS 96% | U251 CNS 94.2% | PC-3 prostate 83.5% | SK-MEL-5 melanoma 104% | UACC-62 melanoma 81.5% | LOX IMVI melanoma 79.6% | SK-MEL-28 melanoma 96.2% | SK-MEL-2 melanoma 73.5% | EKVX NSCLC 90.4% | UO-31 renal 75.6% | TK-10 renal 85.1% | ACHN renal 88.8% | A498 renal 109% | CCRF-CEM leukemia 93.7% | MOLT-4 leukemia 84.5%

O=[N+]([O-])c1ccc(/C(=C/c2ccccc2)[n+]2ccccc2)cc1
inactive: HCT-15 colon 104% | HT29 colon 106% | SNB-75 CNS 98.7% | SNB-19 CNS 103% | U251 CNS 94.3% | PC-3 prostate 99% | SK-MEL-5 melanoma 103% | UACC-62 melanoma 100% | LOX IMVI melanoma 105% | SK-MEL-28 melanoma 105% | SK-MEL-2 melanoma 125% | SN12C renal 101% | UO-31 renal 100% | TK-10 renal 114% | ACHN renal 107% | CAKI-1 renal 111% | A498 renal 101% | CCRF-CEM leukemia 89.9% | MOLT-4 leukemia 105%

CCN1CCN(CCC(=O)Nc2cccc(-n3cc(-c4ccncc4)c(-c4ccc(Cl)c(OC)c4)n3)c2)CC1
active: HT29 colon -23.4% | SNB-75 CNS 9.22% | U251 CNS -7.85% | SK-MEL-5 melanoma -3.03% | UACC-62 melanoma -17% | LOX IMVI melanoma -47.5% | SK-MEL-28 melanoma -52.3% | SK-MEL-2 melanoma -19.5% | A498 renal -14.1% | CCRF-CEM leukemia 1.32% | MOLT-4 leukemia 2.89%
inactive: HCT-15 colon 13.7% | SNB-19 CNS 39.4% | PC-3 prostate 16.5% | EKVX NSCLC 54.5% | UO-31 renal 34.6% | TK-10 renal 44.7% | ACHN renal 37.2%

O=C(CCc1nnc2sc(-c3cc(O)c(O)c(O)c3)nn12)c1nc2ccccc2[nH]1
inactive: HCT-15 colon 88.8% | HT29 colon 93.5% | SNB-75 CNS 93.6% | SNB-19 CNS 113% | U251 CNS 94.4% | PC-3 prostate 86.3% | SK-MEL-5 melanoma 84.1% | UACC-62 melanoma 104% | LOX IMVI melanoma 98.3% | SK-MEL-28 melanoma 110% | SK-MEL-2 melanoma 111% | SN12C renal 107% | UO-31 renal 83.2% | TK-10 renal 117% | ACHN renal 106% | CAKI-1 renal 100% | A498 renal 75.2% | MOLT-4 leukemia 92.3%

CNC(=O)c1cn(C2CC2)c2cc(N3CCN(C(=O)c4cc(OC)c(OC)c(OC)c4)CC3)c(F)cc2c1=O
inactive: HCT-15 colon 100% | HT29 colon 99.2% | SNB-75 CNS 96% | SNB-19 CNS 96.4% | U251 CNS 96.3% | PC-3 prostate 89.9% | SK-MEL-5 melanoma 98.3% | UACC-62 melanoma 96.5% | LOX IMVI melanoma 94.7% | SK-MEL-28 melanoma 105% | SK-MEL-2 melanoma 94.8% | EKVX NSCLC 91.2% | UO-31 renal 79% | TK-10 renal 92.1% | ACHN renal 99.4% | CAKI-1 renal 90.9% | A498 renal 88.4% | MOLT-4 leukemia 99.7%

COc1cc(NC(=O)C2=C(N3CCOCC3)/C(=C/c3ccc(Cl)cc3)CC2)cc(OC)c1OC
inactive: HCT-15 colon 73% | HT29 colon 86% | SNB-75 CNS 90.5% | SNB-19 CNS 79.3% | U251 CNS 91.2% | PC-3 prostate 44.8% | SK-MEL-5 melanoma 66.3% | UACC-62 melanoma 73.1% | LOX IMVI melanoma 89.4% | SK-MEL-28 melanoma 112% | SK-MEL-2 melanoma 85.4% | EKVX NSCLC 93.4% | UO-31 renal 72.8% | TK-10 renal 121% | ACHN renal 93.5% | A498 renal 98.3% | CCRF-CEM leukemia 39.8% | MOLT-4 leukemia 49.3%

COc1ccc(/C=C/C(=O)C(=O)/C=C/c2ccc(OC)c(OC)c2)cc1OC
inactive: SNB-75 CNS 64.9% | SNB-19 CNS 33.1% | PC-3 prostate 43.6% | SK-MEL-5 melanoma 77.9% | SK-MEL-2 melanoma 96.6% | TK-10 renal 68.6% | CAKI-1 renal 84.3% | A498 renal 72.9% | MOLT-4 leukemia 23.4%
active: HCT-15 colon -3.56% | HT29 colon -35.2% | U251 CNS 6.4% | UACC-62 melanoma -10.8% | LOX IMVI melanoma -66.4% | SK-MEL-28 melanoma -9.43% | SN12C renal 2.82% | UO-31 renal 0.571% | ACHN renal -0.679%

CCOC(=O)N/N=C/c1ccc(OC)c(OC)c1
inactive: HCT-15 colon 110% | HT29 colon 104% | SNB-75 CNS 106% | SNB-19 CNS 104% | U251 CNS 100% | PC-3 prostate 104% | SK-MEL-5 melanoma 101% | UACC-62 melanoma 98.7% | LOX IMVI melanoma 102% | SK-MEL-28 melanoma 107% | SK-MEL-2 melanoma 115% | SN12C renal 99.2% | UO-31 renal 106% | TK-10 renal 123% | ACHN renal 106% | CAKI-1 renal 110% | A498 renal 107% | CCRF-CEM leukemia 91.4% | MOLT-4 leukemia 107%

CCCN1CN2C(=O)N3CN(CCC)CN4C(=S)N(C1)C2C34 (configuration not stated)
inactive: HCT-15 colon 98.2% | HT29 colon 99.5% | SNB-75 CNS 81% | SNB-19 CNS 101% | U251 CNS 97.3% | PC-3 prostate 91.5% | SK-MEL-5 melanoma 107% | UACC-62 melanoma 98% | LOX IMVI melanoma 103% | SK-MEL-28 melanoma 93.4% | SK-MEL-2 melanoma 102% | EKVX NSCLC 95.2% | UO-31 renal 94.6% | TK-10 renal 93.2% | ACHN renal 94.4% | CAKI-1 renal 90.4% | A498 renal 108% | CCRF-CEM leukemia 94.9% | MOLT-4 leukemia 103%

O=C(N/N=C/c1c(Cl)cccc1Cl)c1ccccc1Nc1cccc(C(F)(F)F)c1
active: A498 renal -5.76%
inactive: HCT-15 colon 88.5% | HT29 colon 103% | SNB-75 CNS 105% | SNB-19 CNS 97% | U251 CNS 89.9% | PC-3 prostate 89.9% | SK-MEL-5 melanoma 72.9% | UACC-62 melanoma 87.1% | LOX IMVI melanoma 76.3% | SK-MEL-28 melanoma 99.5% | SK-MEL-2 melanoma 71.4% | EKVX NSCLC 89.8% | UO-31 renal 93.7% | ACHN renal 102% | CAKI-1 renal 95.5% | CCRF-CEM leukemia 73.1% | MOLT-4 leukemia 77.9%

O=C(Cn1cc(CO)nn1)Nc1nc2ccccc2s1
inactive: HCT-15 colon 105% | HT29 colon 99.5% | SNB-75 CNS 92.4% | SNB-19 CNS 96.9% | U251 CNS 102% | PC-3 prostate 96.3% | SK-MEL-5 melanoma 102% | UACC-62 melanoma 97% | LOX IMVI melanoma 95.1% | SK-MEL-28 melanoma 106% | SK-MEL-2 melanoma 107% | SN12C renal 96.5% | UO-31 renal 72.6% | TK-10 renal 106% | ACHN renal 104% | CAKI-1 renal 88.9% | CCRF-CEM leukemia 103% | MOLT-4 leukemia 104%

COc1cc(C(=O)/C=C/c2c[nH]c3ccccc23)cc(OC)c1OC
inactive: HCT-15 colon 19% | SNB-75 CNS 45.9% | SNB-19 CNS 34.9% | U251 CNS 14.7% | PC-3 prostate 35.4% | UACC-62 melanoma 30.6% | LOX IMVI melanoma 14.4% | SK-MEL-28 melanoma 64.7% | SK-MEL-2 melanoma 19.5% | EKVX NSCLC 35.2% | UO-31 renal 20.9% | TK-10 renal 48% | ACHN renal 18.7% | CAKI-1 renal 27.6% | A498 renal 10.2% | MOLT-4 leukemia 17.6%
active: HT29 colon -21.1% | SK-MEL-5 melanoma -53.1%

Cc1cc(CCNC=O)c(C)c2c1sc1ccccc12
inactive: HCT-15 colon 90.2% | HT29 colon 97.1% | SNB-75 CNS 81.9% | SNB-19 CNS 85.1% | U251 CNS 92% | PC-3 prostate 84.7% | SK-MEL-5 melanoma 78.8% | UACC-62 melanoma 79.1% | LOX IMVI melanoma 98.4% | SK-MEL-28 melanoma 89.9% | SK-MEL-2 melanoma 109% | SN12C renal 79.7% | UO-31 renal 91.2% | TK-10 renal 94.4% | ACHN renal 99.8% | CAKI-1 renal 80.7% | A498 renal 72.8% | CCRF-CEM leukemia 84% | MOLT-4 leukemia 94.5%

Cn1cnc([N+](=O)[O-])c1/C=C1\Oc2ccc(Br)cc2C1=O
active: CCRF-CEM leukemia 2.63%
inactive: HCT-15 colon 70.4% | HT29 colon 83.8% | SNB-75 CNS 88.1% | SNB-19 CNS 90.1% | U251 CNS 101% | PC-3 prostate 81.5% | SK-MEL-5 melanoma 91.2% | UACC-62 melanoma 96.6% | LOX IMVI melanoma 72.8% | SK-MEL-28 melanoma 97.4% | SK-MEL-2 melanoma 83.1% | SN12C renal 98.6% | UO-31 renal 67.6% | TK-10 renal 99.7% | ACHN renal 68.8% | CAKI-1 renal 87.3% | A498 renal 100% | MOLT-4 leukemia 60.2%

Cc1cc(C)nc(NS(=O)(=O)c2ccc(Nc3nc4nc(NCc5ccccc5)nc(-c5ccc(O)cc5)c4c(=O)[nH]3)cc2)n1
active: PC-3 prostate 1.02% | SK-MEL-5 melanoma 4.9% | SK-MEL-2 melanoma 4.65%
inactive: HCT-15 colon 18.5% | HT29 colon 32.2% | SNB-75 CNS 48.2% | SNB-19 CNS 28.2% | U251 CNS 11.9% | UACC-62 melanoma 21.8% | LOX IMVI melanoma 23.4% | SK-MEL-28 melanoma 32.7% | SN12C renal 33.1% | UO-31 renal 10.9% | TK-10 renal 10.3% | ACHN renal 15.6% | CAKI-1 renal 33.1% | A498 renal 42.5% | CCRF-CEM leukemia 19.6%

COc1ccc(Nc2cnc3cc(NS(=O)(=O)c4ccc(C)cc4)ccc3n2)cc1
inactive: HCT-15 colon 59.8% | HT29 colon 45.1% | SNB-75 CNS 61.7% | SNB-19 CNS 83% | U251 CNS 77.9% | PC-3 prostate 101% | SK-MEL-5 melanoma 77.4% | UACC-62 melanoma 65.3% | LOX IMVI melanoma 87% | SK-MEL-28 melanoma 81.1% | SK-MEL-2 melanoma 65.5% | SN12C renal 85.9% | UO-31 renal 59.3% | TK-10 renal 94.7% | ACHN renal 90.3% | CAKI-1 renal 61.5% | A498 renal 77.9% | CCRF-CEM leukemia 90% | MOLT-4 leukemia 57.5%

COc1ccc2nc3cc(Cl)ccc3c(N)c2c1
active: HCT-15 colon -65% | HT29 colon -67.3% | SNB-75 CNS -99.3% | SNB-19 CNS 4.71% | U251 CNS -74.3% | PC-3 prostate -73% | SK-MEL-5 melanoma -95.6% | UACC-62 melanoma -96.4% | LOX IMVI melanoma -94.7% | SK-MEL-28 melanoma -98.4% | SK-MEL-2 melanoma -71.2% | SN12C renal -80.3% | UO-31 renal -74% | TK-10 renal -68.7% | ACHN renal -99.5% | CAKI-1 renal -55.6% | CCRF-CEM leukemia -5.6% | MOLT-4 leukemia -55.4%

From PubChem BioAssay (NCI)
